Experimental data from PubChem BioAssay (NCI).
About 79,000 compounds went through this panel and 15% of them were active in at least one assay; those are over-represented in the sample as a whole. Unmarked numbers belong to inactive results. Activity calls are given as the source filed them. No stated cut-off is given here; in the data, active means growth inhibition above about 70%; inactive means the rest.

Assay: NCI Yeast Anticancer Drug Screen. Data for the wt1 strain (AID 149);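 further: 0% = growth of vehicle-treated wt1 cultures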
Details: S. cerevisiae wt1 strain (SPY 50644) growth inhibition; at 100.0 µM; stronger effect = higher value
In short: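 Measured: growth of wt1 yeast under compound versus vehicle treatment, reported as inhibition.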

Row | SMILES | growth inhibition
1 | CC(C)c1cc(C(C)C)c(O)c(C([O-])[O-])c1.CC(C)c1cc(C(C)C)c(O)c(C([O-])[O-])c1.CC(C)c1cc(C(C)C)c(O)c(C([OH2+])[OH2+])c1.CC(C)c1cc(C(C)C)c(O)c(C([OH2+])[OH2+])c1.[Cu+2].[Cu+2].[OH3+].[OH3+] | 67%
2 | Cc1cc(I)ccc1N | 91% (active)
3 | CC(Br)C(=O)c1ccc2cc(Br)c3ccccc3c2c1 (stereo not drawn) | -3%
4 | O=C(Nc1ccccc1)OCCc1ccc(Cl)c(Cl)c1 | 8%
5 | O=Cc1cccc2ccc3ccccc3c12 | 52%
6 | O=[N+]([O-])CC(SCc1ccccc1)c1ccc2c(c1)OCO2 (stereo not drawn) | 98% (active)
7 | CC1(Cl)CC(O)C2(CC1Br)C1(C)OC1C1OC1(Br)C2(C)C (stereo not drawn) | 98% (active)
8 | Cc1cc(O)cc(O)c1N=Nc1ccc([N+](=O)[O-])cc1 | 62%
9 | CCCCCCCCCCCCCC[N+](C)(CC(=O)[O-])Cc1ccccc1 (stereo not drawn) | 99% (active)
10 | CC1=NN(c2cccc(Cl)c2)C(=O)C1 | 28%
11 | CC(=O)OCc1ccc(O)c(C=O)c1 | 18%
12 | Cc1ccc2ccc3cccc4ccc1c2c34 | 15%
13 | Cc1nc(-[n+]2nc(-c3ccncc3)nn2-c2ccccc2)sc1C | -11%
14 | C(CCSC1=NCCN1)CSC1=NCCN1 (tested in a mixture with another compound) | 99% (active)
15 | CCCCCCCCCCC(=O)Cl | 85% (active)
16 | COC1C=COC2(C)Oc3c(C)c(O)c4c(c3C2=O)/C(=N/C2CCC(O)OC2C)C=C(NC(=O)/C(C)=C\C(=O)C2CC2C(O)C(C)C(O)C(C)C(OC(C)=O)C1C)C4=O (stereo not drawn) | 11%
17 | S=c1[nH]nc(Nc2ccc(Cl)cc2)s1 | 89% (active)
18 | O=C1CSC(/C=C/c2ccccc2)N1c1ccc(-c2ccc(-n3c(-c4ccccc4)nc4ccccc4c3=O)cc2)cc1 (stereo not drawn) | 14%
19 | O=C1C=CC(=O)N1c1ccc2c(c1)Cc1cc(NC(=O)C(F)(F)F)ccc1-2 | 60%
20 | Brc1ccc(-c2cc3c(cc2C2SCCS2)OCO3)cc1 | -7%
21 | Oc1ccc2ccccc2c1C(c1ccc(Cl)cc1)c1c(O)ccc2ccccc12 | 84% (active)
22 | C[CH2][Sn]([CH2]C)([O]C(=O)C(OC(C)=O)c1ccccc1)[O]C(=O)C(OC(C)=O)c1ccccc1 (stereo not drawn) | 91% (active)
23 | Cc1ccc2ccc(O)cc2c1 | 71% (active)

Assay: NCI Yeast Anticancer Drug Screen. Data for the rad50EPP+ strain (AID 151);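 further: 0% = growth of vehicle-treated control cultures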
Details: S. cerevisiae rad50 mutant strain, at 1.2 µM, stronger effect = higher value
In short: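 Genetically defined yeast (rad50EPP+, DNA damage repair alteration) is grown with compound, and inhibition of growth is expressed relative to vehicle-treated controls.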

Row | SMILES | growth inhibition
24 | Cc1cccc2c(C(O)CBr)cc(-c3ccc(Cl)cc3)nc12 (stereo not drawn) | 1%
25 | CN(C)C[C@H]1CC[C@@H](CN(C)C)C1=O | 16%
26 | CC1=C(SCCO)C(=O)c2ccccc2C1=O | -7%
27 | COC(=O)CCNc1c2ccccc2nc2cccc([N+](=O)[O-])c12 | 18%
28 | CC(/C=C/c1ccc2c(c1)OCO2)[N+](=O)[O-] (stereo not drawn) | 73% (active)
29 | COC(=O)C1=C(C)NC(C)=C(C(=O)OCCCN2CCC(c3ccccc3)(c3ccccc3)CC2)C1c1cccc([N+](=O)[O-])c1 (stereo not drawn) | 66%
30 | CCOC(=O)c1cnc2c(C(F)(F)F)cccc2c1N=[N+]=[N-] | 4%
31 | O=[N+]([O-])c1cc2no[n+]([O-])c2cc1N1CCCCC1 | 26%
32 | COC(=O)c1ccc(NCC2=CC(=O)C=CC2=O)cc1O | 17%
33 | CCCCCCCCNC(=O)C1=C(C)NC(C)=C(C(=O)NCCCCCCCC)C1 | 0%
34 | S=C(Nc1ccc(Cl)c(Cl)c1)SCc1ccc2c(c1)OCO2 | 27%
35 | O=S(=O)(CCCl)c1ccccc1Cl | -7%
36 | Nc1ccccc1CC(O)C(=O)O (stereo not drawn) | -2%
37 | CN(C)c1ccc(Sc2ccc3nc(N)nc(N)c3c2)cc1 | 15%
38 | CC(C)C1=CCC2C(=C1)CCC1C(C)(C(=O)O)CCCC21C (stereo not drawn) (tested in a mixture with another compound) | 30%
39 | Cc1ccc(S(=O)(=O)Oc2cc(Cl)c(Cl)cc2Cl)cc1 | -1%
40 | CSC(=S)Nc1cc(C)ccn1 | -7%
41 | CC(C)c1cc(C(C)C)c(O)c(C([O-])[O-])c1.CC(C)c1cc(C(C)C)c(O)c(C([O-])[O-])c1.CC(C)c1cc(C(C)C)c(O)c(C([OH2+])[OH2+])c1.CC(C)c1cc(C(C)C)c(O)c(C([OH2+])[OH2+])c1.[Cu+2].[Cu+2].[OH3+].[OH3+] | 1%
42 | Cc1cc(I)ccc1N | -24%
43 | CC(Br)C(=O)c1ccc2cc(Br)c3ccccc3c2c1 (stereo not drawn) | 2%

Row | SMILES | growth inhibition
44 | O=C(Nc1ccccc1)OCCc1ccc(Cl)c(Cl)c1 | 7%
45 | O=Cc1cccc2ccc3ccccc3c12 | 5%
46 | O=[N+]([O-])CC(SCc1ccccc1)c1ccc2c(c1)OCO2 (stereo not drawn) | 44%
47 | CC1(Cl)CC(O)C2(CC1Br)C1(C)OC1C1OC1(Br)C2(C)C (stereo not drawn) | -9%
48 | Cc1cc(O)cc(O)c1N=Nc1ccc([N+](=O)[O-])cc1 | 18%
49 | CCCCCCCCCCCCCC[N+](C)(CC(=O)[O-])Cc1ccccc1 (stereo not drawn) | 5%
50 | CC1=NN(c2cccc(Cl)c2)C(=O)C1 | -65%
51 | CC(=O)OCc1ccc(O)c(C=O)c1 | -6%
52 | Cc1ccc2ccc3cccc4ccc1c2c34 | -2%
53 | Cc1nc(-[n+]2nc(-c3ccncc3)nn2-c2ccccc2)sc1C | 3%
54 | C(CCSC1=NCCN1)CSC1=NCCN1 (tested in a mixture with another compound) | 30%
55 | CCCCCCCCCCC(=O)Cl | 18%
56 | COC1C=COC2(C)Oc3c(C)c(O)c4c(c3C2=O)/C(=N/C2CCC(O)OC2C)C=C(NC(=O)/C(C)=C\C(=O)C2CC2C(O)C(C)C(O)C(C)C(OC(C)=O)C1C)C4=O (stereo not drawn) | -2%
57 | S=c1[nH]nc(Nc2ccc(Cl)cc2)s1 | -2%
58 | O=C1CSC(/C=C/c2ccccc2)N1c1ccc(-c2ccc(-n3c(-c4ccccc4)nc4ccccc4c3=O)cc2)cc1 (stereo not drawn) | 2%
59 | O=C1C=CC(=O)N1c1ccc2c(c1)Cc1cc(NC(=O)C(F)(F)F)ccc1-2 | 29%
60 | Brc1ccc(-c2cc3c(cc2C2SCCS2)OCO3)cc1 | -4%
61 | Oc1ccc2ccccc2c1C(c1ccc(Cl)cc1)c1c(O)ccc2ccccc12 | -50%
62 | C[CH2][Sn]([CH2]C)([O]C(=O)C(OC(C)=O)c1ccccc1)[O]C(=O)C(OC(C)=O)c1ccccc1 (stereo not drawn) | 0%
63 | Cc1ccc2ccc(O)cc2c1 | -25%
